# Bioassay records: PubChem BioAssay, National Center for Advancing Translational Sciences (NCATS)
# ClpP mod = qHTS Assay for Activators of ClpP. AID 651965, 2013. Potency, µM (titrated, usually from 57.5 µM). purified B. subtilis ClpP, FRET peptide cleavage, 20 min. 340,000 compounds, 1.9% hits. ATP-dependent Clp protease proteolytic subunit (Bacillus subtilis (strain 168)), P80244; active = well fitted falling curve with a large enough effect; inconclusive = small, poorly fitted or top-dose-only effect; inactive = no such curve, though single readings can be large or run the other way; also: the source files actives as falling curves though it sought activators and does not explain the sign; nearly all actives have a fitted effect of over 65% in size
# Target sequence (P80244 whole entry, looked up): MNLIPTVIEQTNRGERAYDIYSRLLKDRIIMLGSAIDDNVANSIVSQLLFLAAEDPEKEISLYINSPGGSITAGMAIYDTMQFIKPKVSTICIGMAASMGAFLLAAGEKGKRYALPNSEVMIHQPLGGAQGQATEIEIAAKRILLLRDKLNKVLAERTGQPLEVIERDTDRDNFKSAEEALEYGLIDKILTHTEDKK
#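 Buffer: 100 mM Tris/HCl pH8, 100 mM KCl, 0.05% low protease BSA, 2.5% glycerol, 0.01% Tween-20. ClpP 10 microg/mL final; 20 min RT; delta FRET normalized to ADEP and DMSO controls.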
# Gal4-VP16 FLuc = Gal4-VP16 reporter inhibition counter-screen | Drosophila S2 Gal4-VP16 UAS-luciferase, luminescence, 20 h | Potency, µM (doses to about 53.6 µM), usual class: inhibitors | 310,000 compounds, 3.5% hits;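 also: Gal4-VP16 expression switched on by copper sulfate through the metallothionein promoter; nearly all actives have a fitted effect of over 50% in size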
# PINK1 expr mod = changes PINK1 expression | PINK1 immunofluorescence, high-content cytometry, 24 h | Potency, µM (series often up to 76.6 µM), most hits filed as activators | 410,000 compounds, 0.2% hits; active = well fitted activation curve with a large enough effect; inconclusive = small, poorly fitted or top-dose-only effect; cell line not stated here; also: nearly all actives have a fitted effect of over 65% in size
#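 Decision-based qHTS: stable cells, 24 h exposure to five compound concentrations, CCCP as control. Fixed cells stained for PINK1 plus nuclear, mitochondrial and cell markers, cytometer read.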
# Epigenetic derep = epigenetic control regulation, reporter derepression; murine LDR cells, GFP reporter derepression, 30 h; Potency, µM (titrated, usually from 53.9 µM), actives largely listed as activators; 280,000 compounds, 0.2% hits; AID 1865; also: nearly all actives have a fitted effect of over 60% in size
#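 Murine LDR cells carrying a silenced, genomically integrated CMV-driven GFP reporter were exposed to compound for 30 hours at 37 C. After PBS washes, GFP-positive cells (20–120 um objects) were counted by laser-scanning microplate cytometry.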
# Sfp inh = blocks B. subtilis Sfp PPTase activity | Q9F4F7 | Biochemical Sfp PPTase activity, qHTS | Potency, µM, actives largely listed as inhibitors | 310,000 compounds, 3.5% hits;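 also: the enzyme is Sfp with the accession as filed and its product quenches rhodamine fluorescence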
#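 Step 1, compound plus 15 nM Sfp-PPTase, 15 min, room temperature. Step 2, add rhodamine-CoA (5 uM) and BHQ-2-YbbR (12.5 uM). Step 3, read 525/598 nm fluorescence at 0 and 30 min.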
# RORg inh = inhibitors of mouse ROR gamma transcriptional activity; Drosophila S2 Gal4-RORgamma UAS-luciferase reporter, 20 h; Potency, µM (series often up to 53.6 µM), hits mostly inhibitors; 310,000 compounds, 5.4% hits; also: nearly all actives have a fitted effect of over 60% in size
# Target sequence (P51450 whole entry, looked up, the tested form may be a part): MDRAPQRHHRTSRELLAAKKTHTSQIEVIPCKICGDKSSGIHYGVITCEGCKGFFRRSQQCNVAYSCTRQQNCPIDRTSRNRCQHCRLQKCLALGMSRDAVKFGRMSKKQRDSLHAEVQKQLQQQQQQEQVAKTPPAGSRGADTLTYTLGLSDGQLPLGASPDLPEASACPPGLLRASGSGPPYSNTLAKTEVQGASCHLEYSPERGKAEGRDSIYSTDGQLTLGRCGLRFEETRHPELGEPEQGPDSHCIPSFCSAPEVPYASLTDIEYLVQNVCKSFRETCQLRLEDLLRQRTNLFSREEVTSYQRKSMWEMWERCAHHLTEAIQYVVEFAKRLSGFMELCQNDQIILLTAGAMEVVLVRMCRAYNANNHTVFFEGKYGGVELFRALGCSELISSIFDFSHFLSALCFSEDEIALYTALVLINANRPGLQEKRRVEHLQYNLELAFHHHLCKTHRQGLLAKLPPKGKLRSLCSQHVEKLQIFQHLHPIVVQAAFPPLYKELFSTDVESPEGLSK
#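 Luminescence from a UAS-regulated Photinus luciferase reporter in stably transfected Drosophila Schneider cells is measured; decreased signal marks ROR gamma inhibition. Fusion expression is induced by 700 uM copper sulfate for 20 hr.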
# Hits are given with their value; – = inactive; ? = inconclusive; · = no result shown; [ ] = dose if it differs, or a comment. In the library only some 8.1% were active in any assay of this set; here they are far more common. Unless noted, calls follow the shape of the dose curve; as a rule, active = well fitted curve in the direction sought with a large enough effect; inconclusive = small, poorly fitted or top-dose-only effect, or another doubt; inactive = no such curve, though single readings can be large; an effect the other way counts as inactive or inconclusive.
SMILES,ClpP mod,Gal4-VP16 FLuc,PINK1 expr mod,Epigenetic derep,Sfp inh,RORg inh
CC(C)c1ccc(/C=C/C(=O)NC2=NCCS2)cc1,·,?,·,–,–,8.91µM
CC(C)NS(=O)(=O)c1ccc(NC(=O)C(C)Oc2ccc(C(=O)c3ccccc3)cc2)cc1 (stereo unspecified),–,7.1µM,–,–,–,?
CCCC(=O)NC(c1ccc(OC)c(OC)c1)c1cc(Cl)c2cccnc2c1O (stereo unspecified),–,5.01µM,–,?,?,2.82µM
CCN1/C(=C/c2ccc3ccccc3[n+]2CCCS(=O)(=O)[O-])C=Cc2cc(C)ccc21,·,–,–,·,–,–
CCC(C)c1ccc(C2C3=C(Nc4nc(N)[nH]c(=O)c42)c2ccccc2C3=O)cc1 (stereo unspecified),–,?,–,–,–,13µM
CC(C)N(C(=O)Cn1cc(SCC(=O)Nc2ccccc2F)c2ccccc21)C(C)C,–,·,–,–,·,·
Cc1ccc(S(=O)(=O)NNC(=O)c2ccccc2O)cc1,–,–,–,–,–,11µM
CCCNC(=O)Cn1nc(-c2ccc(C)cc2)c2cnc3ccc(CC)cc3c21,–,·,–,–,·,·
CC(C)(C)[C@@H](O)C(Cc1ccc(Cl)cc1)n1cncn1 (stereo partly specified),·,–,·,·,–,–
COc1ccc(CNC(=O)C2CCN(Cc3nc(-c4ccc(Cl)cc4)oc3C)CC2)cc1,–,·,–,–,·,·
O=C(Nc1ccc(F)c(Cl)c1)C1Cc2ccccc2CN1S(=O)(=O)c1ccc(F)cc1 (stereo unspecified),–,·,–,–,·,·
O=S(=O)(NCCNS(=O)(=O)c1cccs1)c1cccs1,–,–,–,–,–,–
CCCc1nc2oc(C(=O)OCC)c(N)c2c2c1COC(C)(C)C2,14.1µM,–,–,–,–,–
CN(C)c1nc2cc3c(cc2cc1CN(CC1CCCO1)C(=O)c1cccc(F)c1)OCO3 (stereo unspecified),·,·,–,·,·,·
COc1ccc(CCNC(=O)c2ccc3c(c2)sc2nc(-c4ccccc4)cn23)cc1OC,?,·,–,–,·,·
COc1ccc(-c2noc(CN3CCCCC3c3nccn3C)n2)cc1 (stereo unspecified),–,?,–,–,–,3.5µM
O=C(NC(=S)NNC(=O)c1ccccc1F)c1cccnc1,·,?,–,–,?,11µM
CC1CCCCC1NC(=O)CCCCCn1c(=S)[nH]c2ccccc2c1=O (stereo unspecified),·,–,–,–,–,16µM
CC(C)(C)c1ccc(C(=O)Nc2nnc(C3=COCCO3)o2)cc1,–,?,–,·,–,0.18µM
C(=C\c1cc(/C=C/c2ccccc2)ncn1)/c1ccccc1,35.5µM,–,–,–,–,–
CCCCCC(=O)Nc1cccc(C2=NOC3(C2)C[C@H](C(N)=O)N(C(=O)COc2ccc(Cl)cc2)C3)c1 (stereo partly specified),–,–,–,–,–,?
COc1cccc(-c2nnc(SCC(=O)Nc3cc(C)on3)o2)c1,–,–,–,–,–,12.6µM
Cc1cc(NC(=O)c2cc(-c3ccc(Cl)cc3)on2)nn1Cc1ccc(Cl)cc1,–,·,–,–,·,·
CC(C)(C)c1cc(NCCCn2ccnc2)n2ncc(-c3ccc(Cl)cc3)c2n1,14µM,–,?,–,–,?
CC1CCCN(S(=O)(=O)c2ccc(C(=O)Nc3nnc(-c4ccccn4)o3)cc2)C1 (stereo unspecified),–,–,–,–,–,1.8µM
SMILES,ClpP mod,Gal4-VP16 FLuc,PINK1 expr mod,Epigenetic derep,Sfp inh,RORg inh
CC(=O)C1=C(O)C(=O)N(CCCO)C1c1ccccc1 (stereo unspecified),–,–,·,–,70.8µM,–
CCCSS/C(CCO)=C(/C)N(C=O)Cc1cnc(C)nc1N,·,?,·,·,56.2µM,?
CC(Sc1ccsc1[N+](=O)[O-])C(=O)NCc1ccco1 (stereo unspecified),–,–,–,–,50µM,–
CCN(CC)c1ccc(/C=N/N(c2ccccc2)c2ccccc2)c(O)c1,–,?,–,–,–,?
COc1ccccc1NC(=S)NC(=O)c1ccc(-c2ccc(Cl)cc2)o1,–,?,?,–,18µM,1.8µM
COc1ccc(S(=O)(=O)N/N=C\c2ccc([N+](=O)[O-])o2)c(OC)c1,–,–,–,·,–,–
COc1ccccc1N1CCN(C(=O)COc2ccc(Cl)cc2Br)CC1,–,–,–,–,–,–
CCOC(=O)c1ccccc1NC(=O)c1c(-c2ccccc2)noc1C,–,·,–,–,·,·
CCOc1ccc(-n2c(SCC(=O)N3CCCCC3)nc3c([nH]c4ccccc43)c2=O)cc1,–,·,–,–,·,·
CC(=O)c1ccc(NC(=O)c2ccc([N+](=O)[O-])o2)cc1,–,13µM,–,·,–,6.3µM
C/C=C/C=C/C(=O)Nc1cccc(C2=NOC3(C2)C[C@H](C(N)=O)N(C(=O)CC(c2ccccc2)c2ccccc2)C3)c1 (stereo partly specified),·,–,·,–,40µM,?
CCCc1ccc(C2Sc3ccccc3NC3=C2C(=O)c2ccccc23)cc1 (stereo unspecified),–,·,–,–,·,·
COCCCNC(=S)N/N=C/c1ccc(O)cc1,–,–,–,–,–,13µM
CCN(CC)C(=O)CSc1nc2c(sc(=S)n2-c2ccccc2)c(=O)n1Cc1ccco1,–,–,–,–,39.8µM,?
COc1ccccc1CNc1ccnc(-c2ccc3c(c2)OCO3)n1,·,–,–,–,50µM,?
CCN1CCN(c2ccc(S(=O)(=O)N3CCOCC3)cc2NC(=O)c2ccc(OCC(C)C)cc2)CC1,–,·,–,·,·,·
CN1CCN(C(=S)c2cn(Cc3ccccc3)c3ccccc23)CC1,–,–,–,–,–,?
CCCCC/C=C\C/C=C\C/C=C\CCCCC(=O)NC(C)C(=O)O (stereo unspecified),·,–,·,–,–,–
Cc1ccc(Nc2cc(C)nn2-c2nc(C)cc(=O)[nH]2)cc1,–,0.631µM,–,–,–,0.178µM
CN(C(=O)COc1ccccc1C(=O)NCCOc1ccccc1)c1ccccc1,–,7.9µM,–,–,–,?
CN(C(=O)CSc1nc2ccccc2n1Cc1cccc(C(F)(F)F)c1)c1ccccc1,–,·,–,–,·,·
Cc1ccc(C)c(S(=O)(=O)c2nnn3c2nc(NCc2ccc4c(c2)OCO4)c2sccc23)c1,?,·,–,–,·,·
O=c1c2ccccc2nc2n1C(CSCc1ccc(Cl)cc1Cl)CS2 (stereo unspecified),–,22µM,–,–,–,–
Cc1cccc(-n2cc(CN3CCCN(C=O)CC3)c(-c3cccc(F)c3)n2)c1,–,–,–,–,–,–
Cc1cccc(-n2c(-c3ccoc3C)n[nH]c2=S)c1,–,?,–,–,?,8.9µM
